# IL-1B inflam inh: blocks inflammasome-driven IL-1 beta release; 360,000 compounds, 4.7% hits; activity change, % at 57.5 µM; THP-1 LPS/ATP IL-1B secretion, AlphaLISA, 16 h; hits give low values; AID 743279; in the data active = activity change below about -50%; inconclusive = mostly about -30% to -49%
#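 Secreted IL-1B measured by AlphaLISA bead assay after 16 h compound exposure of THP-1 cells; compounds (final up to 57.5 uM) added 1 h before LPS (250 ng/mL) and ATP (1.25 mM) stimulation; lower signal means less secretion.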
# ALOX12 inh: ALOX12 (human) lipoxygenase inhibition | 580,000 compounds, 1.1% hits | P18054 | purified 12hLO, xylenol orange hydroperoxide absorbance | Potency, µM (titrated, usually from 108 µM), for inactives: top-dose activity change, negative = inhibition, usual class: inhibitors; also: potency is read from the fitted curve at half-maximal effect
# Target sequence (P18054 whole entry, looked up): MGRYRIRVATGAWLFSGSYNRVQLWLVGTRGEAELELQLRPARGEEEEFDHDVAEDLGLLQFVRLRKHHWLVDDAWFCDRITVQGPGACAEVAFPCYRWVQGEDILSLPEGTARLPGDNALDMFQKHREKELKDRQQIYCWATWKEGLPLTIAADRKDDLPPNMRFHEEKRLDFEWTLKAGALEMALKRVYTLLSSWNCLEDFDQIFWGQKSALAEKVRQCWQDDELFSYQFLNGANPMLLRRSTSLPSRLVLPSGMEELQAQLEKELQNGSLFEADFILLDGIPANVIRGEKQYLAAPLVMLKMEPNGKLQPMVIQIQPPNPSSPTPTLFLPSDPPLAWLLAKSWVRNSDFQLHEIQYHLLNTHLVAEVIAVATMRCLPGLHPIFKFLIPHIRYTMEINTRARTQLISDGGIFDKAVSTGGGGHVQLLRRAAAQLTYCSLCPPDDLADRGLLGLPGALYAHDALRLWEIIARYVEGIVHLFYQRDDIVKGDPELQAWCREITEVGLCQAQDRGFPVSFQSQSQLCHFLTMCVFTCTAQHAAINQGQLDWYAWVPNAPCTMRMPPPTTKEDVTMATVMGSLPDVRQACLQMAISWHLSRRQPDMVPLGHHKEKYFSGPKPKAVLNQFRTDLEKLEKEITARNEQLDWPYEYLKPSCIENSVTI
#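 Purified human 12hLO at 150 nM in 25 mM Hepes, 0.01% Triton X-100, pH 7.0, preincubated 15 min at room temperature with compound. Reaction started with 40 uM arachidonic acid, 30 min at room temperature. Hydroperoxide measured by Fe-xylenol orange, 573/405 nm absorbance ratio.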
# TDP1 cell noCPT: qHTS for Inhibitors of human tyrosyl-DNA phosphodiesterase 1 (TDP1): qHTS in cells in absence of CPT | Potency, µM (titrated, usually from 46.2 µM), inactives show at the top dose activity change, negative = growth inhibition, hits mostly inhibitors | 420,000 compounds, 15% hits | DT40 Tdp1-/- hTDP1 cells, no CPT, ATP luminescence, 48 h | AID 686978, 2013; also: potency is read from the fitted curve at half-maximal effect; nearly all actives have a fitted effect of over 55% in size
#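 Luminescent ATP content (CellTiter-Glo) served as the growth readout. Knockout chicken DT40 cells expressing human TDP1 were exposed to compounds without camptothecin for a minimum 48 hr at 37 °C.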
# TDP1 cell CPT: growth inhibition of DT40 Tdp1-/-;hTDP1 cells with camptothecin (screen for TDP1 inhibitors). chicken DT40 Tdp1-/-;hTDP1 cells + 20 nM CPT, ATP luminescence, 48 h. Potency, µM (doses to about 46.2 µM), without a hit: at the top dose activity change, negative = growth inhibition, actives largely listed as inhibitors. 420,000 compounds, 12% hits; also: potency is read from the fitted curve at half-maximal effect; nearly all actives have a fitted effect of over 55% in size
#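 Cell growth measured by CellTiter-Glo luminescence after a minimum 48 h, 37 C compound exposure with 20 nM CPT in Tdp1-knockout DT40 cells stably expressing hTDP1, seeded 400/well; qHTS titration format.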
# HT1080NT lethal: kills 2HG-producing HT-1080-NT fibrosarcoma cells | HT-1080-NT fibrosarcoma viability, CellTiter-Glo ATP luminescence, 48 h | Potency, µM (top dose mostly 46.1 µM), inactives show at the top dose activity, negative = less viability, hits mostly cytotoxic | 360,000 compounds, 1.6% hits | AID 686970;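 also: NT is the 2HG producing partner of a matched IDH1 knockdown line; potency is read from the fitted curve at half-maximal effect; 0% = DMSO-treated cells and -100% = media-only wells without cells; nearly all actives have a fitted effect of over 55% in size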
#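 Compounds were tested in concentration-response format on HT-1080-NT cells for 48 hours at 37 degrees C. Cell viability came from CellTiter-Glo luminescence; curves were classified by r2, response magnitude and activity.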
# HT1080 IDH1KD tx: HT-1080 IDH1 knockdown cell toxicity (counter line); Potency, µM (series often up to 46.1 µM), for the others: at the highest dose activity, negative = toxicity, actives largely listed as cytotoxic; AID 686971; HT-1080 IDH1 knockdown viability, ATP luminescence, 48 h; 360,000 compounds, 2% hits;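 also: potency is read from the fitted curve at half-maximal effect; 0% = DMSO wells and -100% = cell-free medium wells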
#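 CellTiter-Glo luminescence after 48 h compound exposure at 37 degrees C of IDH1-knockdown HT-1080 cells in 5% FBS RPMI. %Activity scaled between DMSO wells and cell-free media wells, with curves fitted and assigned curve classes.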
# * = called active by the depositor; i = inactive; u = inconclusive; x = no result given; [ ] = dose if it differs, or a comment. The entries come from a sample that favours hits as a whole. Unless noted, calls follow the shape of the dose curve; as a rule, active = well fitted curve in the direction sought with a large enough effect; inconclusive = small, poorly fitted or top-dose-only effect, or another doubt; inactive = no such curve, though single readings can be large; an effect the other way counts as inactive or inconclusive. Unless noted, % is scaled to controls: 0 for no effect and ±100 for the full control effect.
SMILES,IL-1B inflam inh,ALOX12 inh,TDP1 cell noCPT,TDP1 cell CPT,HT1080NT lethal,HT1080 IDH1KD tx
CC(=O)Oc1ccc2ccccc2c1C(NC(=O)C(C)C)c1cccc([N+](=O)[O-])c1 (stereo not drawn),-74*,-8%,u,u,u,0%
COc1cccc(/C=N/NC(=O)CSc2cccc3cccnc23)c1,58,u,12µM*,u,-28%,-19%
Cc1ccc2c(c1)c(=O)c1ccccc1n2CCCC(=O)Nc1ccc(C)c(C)c1,x,-26%,23µM*,23µM*,x,x
COc1ccc(CCn2c(=N)c(S(=O)(=O)c3ccccc3)cc3c(=O)n4ccccc4nc32)cc1,-11,1%,u,-16%,1%,1%
c1ccc(CNc2nc(-c3ccccc3)nc3ccccc23)cc1,-89*,22%,-20%,-18%,-27%,u
CCOC(=O)COc1ccc(Br)cc1/C=C/c1[nH]c(=O)[nH]c(=O)c1[N+](=O)[O-],-63*,-28%,u,-3%,18µM*,u
O=C(C1CCCN(S(=O)(=O)c2ccc(Br)s2)C1)N1CCN(c2ccccc2F)CC1 (stereo not drawn),x,-25%,23µM*,u,x,x
O=C(Nc1ccc(N2CCN(C(=O)c3ccccc3)CC2)cc1)c1cccs1,-59*,14%,21µM*,18µM*,-5%,-8%
COC(=O)c1ccc(C(C(=O)NC2CCCCC2)N(Cc2ccc(F)cc2)C(=O)Cc2cccs2)cc1 (stereo not drawn),-8,11%,12µM*,9.2µM*,-4%,-29%
O=C(CNC(=O)c1ccco1)OCC(=O)c1ccc(Cl)cc1,23,1%,4%,7%,-2%,5%
Cc1ccccc1CNC(C)(C)CO,x,-32%,x,x,x,x
C=CCNc1nnc(SCc2coc(-c3ccccc3)n2)s1,x,1%,x,x,x,x
CC(=O)c1cc2ccc(O)cc2oc1=O,-9,-1%,6%,-2%,2%,8%
O=S(=O)(c1ccc(Oc2ccc(Br)cc2)cc1)N1CCOCC1,-14,0%,23µM*,16µM*,-18%,-7%[9.24 µM]
C=C1CC(COc2cc(=O)oc3ccccc23)(c2ccccc2)OC1=O (stereo not drawn),-117*,2%,1.6µM*,1.2µM*,16µM*,5.2µM*
COC[C@H]1NC(=O)CC[C@H]1C(=O)N1CCCc2ccccc21,x,1%,x,x,x,x
CCN1CCN(CCOc2ccc(Cl)cc2)CC1,12,1.4µM*,-11%,-4%,0%,-2%
Cc1cc(C)c2c(=O)n3c(nc2c1)C(Cc1ccccc1)NC(=O)c1cccnc1-3 (stereo not drawn),-26,u,21µM*,u,-27%,u
COC(=O)c1ccc(C)c(NC(=O)COC(=O)c2ccc(OC)cc2)c1,x,14%,x,x,x,x
CCOC(=O)c1cccc(NC(=O)Cn2c(=O)c3cccn3c3ccccc32)c1,x,-19%,u,u,x,x
COC(=O)[C@]12CCCCC=C1N(Cc1ccc(Cl)cc1Cl)C(=O)[C@H](CC(=O)NCc1ccccc1)C2,-18,0%,u,u,-28%,-30%
CCCc1noc(-c2cn(C3CCN(C(=O)c4ccc(F)c(F)c4)CC3)nn2)n1,x,-15%,x,x,x,x
O=C(COC(=O)c1ccc(O)cc1O)Nc1nnc(-c2ccccc2)o1,12,21%,5%,-6%,4%,3%
Cc1ccc(C(=O)Nc2nc(C(N)Cc3ccc(C(F)(F)F)cc3)cs2)cc1 (stereo not drawn),-65*,10%,u,u,u,16µM*
C/C(=N\NC(=O)CCC(=O)N/N=C(\C)c1ccc(C)o1)c1ccc(C)o1,13,i,-16%,-3%,8%,6%
SMILES,IL-1B inflam inh,ALOX12 inh,TDP1 cell noCPT,TDP1 cell CPT,HT1080NT lethal,HT1080 IDH1KD tx
O=C(CN1CCCC1)Nc1ccccc1Cl,-1,-5%,0%,-3%,-1%,2%
O=C1c2ccccc2CSc2c(O)cccc21,-64*,5%,-37%,u,-11%,-21%
CCOc1ccc(-n2cc(C(=O)Nc3cccc(C)n3)c3cc(OC)c(OC)cc3c2=O)cc1,-11,u,26µM*,u,-4%,-7%
COc1ccc(NC(=O)CSc2nc(O)cc(=O)n2-c2ccc(OC)cc2)cc1,5,13µM*,-9%,6%,10%,11%
COc1ccccc1-c1cccc([C@@H]2C[C@H]3[C@H](CON3C)CN2Cc2cc(Cl)cc(Cl)c2)c1,1,-20%,u,u,-4%,-1%
O=C(Nc1cccc(Cl)c1)c1cc(-c2ccc3c(c2)OCCO3)on1,x,-19%,12µM*,u,x,x
O=C1/C(=C/c2ccc(C(F)(F)F)cc2)CCc2ccccc21,x,-1%,x,x,x,x
COc1cc(OC)cc(C(=O)NCC(=O)NCCN2C(=O)S/C(=C\c3ccc4c(c3)OCO4)C2=O)c1,-54*,u,18µM*,u,0%,-2%
COc1ccccc1NC(=O)c1nnn(Cc2ccccc2)c1NC(=O)C(F)(F)F,13,-6%,29µM*,u,0%,-18%
CN1C(=O)CCCCC1C(=O)NCCc1c[nH]c2ccccc12 (stereo not drawn),x,-14%,x,x,x,x
Cc1ccc(S(=O)(=O)Nc2cccc(S(=O)(=O)C3CCCC3)c2)c(C)c1,x,-36%,x,x,x,x
CC(=O)Nc1ccc(CNC(=O)Cc2c(Cl)cccc2Cl)cc1,x,-49%,x,x,x,x
O=C(CSc1nc(Nc2ccccc2)nc(N2CCOCC2)n1)Nc1ccccc1Cl,-7,-11%,11µM*,16µM*,-6%,-4%
COc1cccc(CNCc2c(C(=O)O)c(C)n(Cc3cc(C)ccc3C)c2C)c1OC,x,-13%,x,x,x,x
COc1ccc(C(=O)N2CCc3onc(-c4ccc(C(F)(F)F)cc4)c3C2)o1,x,15%,x,x,x,x
COc1ccc(N(C(=O)c2ccco2)S(=O)(=O)c2cccs2)cc1,16,u,-17%,-14%,-4%,-3%
C[C@H]1[C@@H]2[C@@H](O)C([C@H](C)C(=O)NCCN3CCCC3)CC[C@@]2(C)CC[C@@H]1NC(=O)CC(C)(C)C (stereo partly drawn),x,86%,x,x,x,x
CCOC(=O)CSc1nc2ccccc2c(=O)n1CCc1ccc(OC)c(OC)c1,x,u,12µM*,13µM*,x,x
COc1cccc(CC(=O)NCc2cc(N3CCOCC3)ncn2)c1,x,66%,x,x,x,x
CCC(=O)Nc1ccc(-c2csc(NCCOC)n2)cc1,x,14µM*,x,x,x,x
CC(=NNc1ccc([N+](=O)[O-])cn1)c1ccccc1,0,-9%,5%,-7%,10%,2%
Cn1cc(-c2ccccc2OC(F)(F)F)c2nc(CN3CCNC(=O)C3)cn2c1=O,x,-10%[176 µM],x,x,x,x
COC(=O)[C@]12CCCCC=C1N(Cc1ccccc1)C(=O)[C@H](CC(=O)NCc1cccc(C(F)(F)F)c1)C2,-18,-4%,u,u,u,u
COc1cccc(CNC(=O)c2ccccc2NC(=O)C2=C(C)OCCS2)c1OC,-20,14%,12µM*,18µM*,-8%,-10%

# High-throughput results (PubChem BioAssay)
